Here are results for four molecules from ChEMBL document CHEMBL1961873, “Compounds: GSK PKIS; Assays: Nanosyn kinase panel” (2012).

Assay [1] deals with T1, Ephrin type-B receptor 2 (Homo sapiens) (UniProt P29323).
T1 sequence (whole entry): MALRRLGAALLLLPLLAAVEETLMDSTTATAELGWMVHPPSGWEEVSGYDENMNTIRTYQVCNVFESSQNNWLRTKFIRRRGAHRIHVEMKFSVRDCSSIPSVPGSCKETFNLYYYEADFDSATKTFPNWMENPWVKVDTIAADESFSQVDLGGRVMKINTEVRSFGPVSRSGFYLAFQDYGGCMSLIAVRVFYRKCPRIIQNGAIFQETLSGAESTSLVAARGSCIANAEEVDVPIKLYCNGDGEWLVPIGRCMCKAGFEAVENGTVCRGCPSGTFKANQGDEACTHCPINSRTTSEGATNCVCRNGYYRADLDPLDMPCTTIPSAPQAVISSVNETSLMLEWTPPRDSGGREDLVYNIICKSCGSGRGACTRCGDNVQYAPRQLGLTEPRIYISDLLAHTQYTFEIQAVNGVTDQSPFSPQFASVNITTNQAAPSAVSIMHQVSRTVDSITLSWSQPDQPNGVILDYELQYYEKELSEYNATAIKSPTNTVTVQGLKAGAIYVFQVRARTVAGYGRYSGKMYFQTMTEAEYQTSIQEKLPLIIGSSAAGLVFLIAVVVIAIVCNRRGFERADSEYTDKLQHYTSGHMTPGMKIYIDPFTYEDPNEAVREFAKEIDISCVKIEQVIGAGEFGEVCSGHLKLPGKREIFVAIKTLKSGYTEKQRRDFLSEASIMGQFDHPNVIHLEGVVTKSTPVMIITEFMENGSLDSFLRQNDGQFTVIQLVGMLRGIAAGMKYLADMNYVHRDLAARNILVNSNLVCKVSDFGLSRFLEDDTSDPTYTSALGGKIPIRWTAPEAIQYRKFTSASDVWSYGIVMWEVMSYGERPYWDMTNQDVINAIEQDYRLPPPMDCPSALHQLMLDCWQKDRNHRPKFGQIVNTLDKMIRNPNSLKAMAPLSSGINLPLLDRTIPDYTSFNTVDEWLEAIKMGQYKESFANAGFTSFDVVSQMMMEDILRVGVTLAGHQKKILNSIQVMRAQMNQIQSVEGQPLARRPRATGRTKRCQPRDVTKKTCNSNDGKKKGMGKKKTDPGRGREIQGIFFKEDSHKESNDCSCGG
To be noted: at 1 µM.

In assay [2] the target is T2, Ephrin type-B receptor 3 (Homo sapiens) (UniProt P54753).
T2 sequence (whole entry): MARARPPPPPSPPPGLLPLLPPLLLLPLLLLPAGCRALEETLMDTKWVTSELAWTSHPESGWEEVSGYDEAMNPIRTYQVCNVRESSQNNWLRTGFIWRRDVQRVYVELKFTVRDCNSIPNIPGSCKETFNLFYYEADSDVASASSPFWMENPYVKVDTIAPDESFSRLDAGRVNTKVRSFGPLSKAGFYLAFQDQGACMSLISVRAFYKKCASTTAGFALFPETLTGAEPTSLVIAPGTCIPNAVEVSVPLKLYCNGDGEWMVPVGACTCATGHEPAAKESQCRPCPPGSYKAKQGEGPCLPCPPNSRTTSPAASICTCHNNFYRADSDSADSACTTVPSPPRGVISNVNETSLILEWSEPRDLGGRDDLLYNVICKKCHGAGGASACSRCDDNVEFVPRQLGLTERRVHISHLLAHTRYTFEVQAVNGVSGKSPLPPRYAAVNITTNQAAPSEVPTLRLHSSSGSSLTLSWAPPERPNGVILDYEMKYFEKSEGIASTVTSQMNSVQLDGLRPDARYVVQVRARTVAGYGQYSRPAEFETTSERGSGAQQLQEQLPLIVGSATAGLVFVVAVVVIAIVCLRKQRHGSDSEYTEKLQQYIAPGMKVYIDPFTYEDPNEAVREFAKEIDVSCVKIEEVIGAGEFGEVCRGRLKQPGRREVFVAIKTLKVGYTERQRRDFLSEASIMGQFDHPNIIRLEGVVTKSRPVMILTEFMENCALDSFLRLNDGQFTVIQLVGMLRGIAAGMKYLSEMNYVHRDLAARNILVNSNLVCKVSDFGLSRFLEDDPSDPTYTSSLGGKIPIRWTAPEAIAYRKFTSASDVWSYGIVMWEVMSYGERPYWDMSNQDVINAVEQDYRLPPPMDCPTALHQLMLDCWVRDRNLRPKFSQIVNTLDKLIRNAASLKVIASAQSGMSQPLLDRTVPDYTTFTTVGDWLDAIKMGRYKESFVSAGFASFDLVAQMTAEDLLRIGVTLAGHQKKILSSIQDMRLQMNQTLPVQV
The conditions noted are these: at 0.1 µM.

Assay [3] has as its target T2, Ephrin type-B receptor 3 (Homo sapiens). The conditions noted are these: at 1 µM.
For assay [4], the target named is T3, Ephrin type-B receptor 4 (Homo sapiens) (UniProt P54760).
T3 sequence (whole entry): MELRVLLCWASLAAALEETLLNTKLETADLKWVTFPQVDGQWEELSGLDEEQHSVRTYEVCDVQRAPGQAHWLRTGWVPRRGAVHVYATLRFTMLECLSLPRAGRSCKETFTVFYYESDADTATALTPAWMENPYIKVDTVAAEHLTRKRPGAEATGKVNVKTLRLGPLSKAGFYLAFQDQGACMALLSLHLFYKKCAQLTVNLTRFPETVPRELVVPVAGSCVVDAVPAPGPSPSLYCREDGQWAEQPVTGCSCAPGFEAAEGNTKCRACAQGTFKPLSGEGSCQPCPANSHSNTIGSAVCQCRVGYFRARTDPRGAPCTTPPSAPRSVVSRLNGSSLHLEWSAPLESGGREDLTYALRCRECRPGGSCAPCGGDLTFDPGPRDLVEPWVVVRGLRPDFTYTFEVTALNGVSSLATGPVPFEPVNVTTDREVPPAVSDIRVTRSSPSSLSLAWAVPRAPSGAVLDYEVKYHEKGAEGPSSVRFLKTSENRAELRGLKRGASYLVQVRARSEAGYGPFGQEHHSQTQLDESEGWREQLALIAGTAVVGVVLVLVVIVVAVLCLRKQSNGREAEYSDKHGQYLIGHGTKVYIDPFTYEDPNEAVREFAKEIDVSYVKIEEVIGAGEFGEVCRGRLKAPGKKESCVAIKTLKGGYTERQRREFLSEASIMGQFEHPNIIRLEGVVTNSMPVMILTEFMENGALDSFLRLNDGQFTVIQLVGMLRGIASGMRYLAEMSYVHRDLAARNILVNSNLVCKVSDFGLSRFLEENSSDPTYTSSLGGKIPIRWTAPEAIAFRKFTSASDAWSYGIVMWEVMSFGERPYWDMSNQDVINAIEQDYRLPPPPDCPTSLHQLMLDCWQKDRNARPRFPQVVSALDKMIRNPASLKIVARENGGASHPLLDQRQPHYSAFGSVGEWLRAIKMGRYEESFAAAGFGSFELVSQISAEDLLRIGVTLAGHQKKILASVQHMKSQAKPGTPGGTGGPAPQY
The conditions noted are these: at 0.1 µM.

In assay [5] the target is T3, Ephrin type-B receptor 4 (Homo sapiens). To be noted: at 1 µM.
For assay [6], the target named is Receptor tyrosine-protein kinase erbB-2 (Homo sapiens) (UniProt P04626). To be noted: at 0.1 µM.
Assay [7] has the same target. To be noted: at 1 µM.
Assay [8] has as its target Receptor tyrosine-protein kinase erbB-4 (Homo sapiens) (UniProt Q15303). The conditions noted are these: at 0.1 µM.
For assay [9] the target is unchanged. To be noted: at 1 µM.
Assay [10] concerns the target Tyrosine-protein kinase Fer (Homo sapiens) (UniProt P16591). The conditions noted are these: at 0.1 µM.
The target is the same in assay [11]. To be noted: at 1 µM.
Assay [12] addresses Tyrosine-protein kinase Fes/Fps (Homo sapiens) (UniProt P07332). To be noted: at 0.1 µM.
Assay [13] has the same target. To be noted: at 1 µM.
For assay [14], the target named is Fibroblast growth factor receptor 1 (Homo sapiens) (UniProt P11362). To be noted: at 0.1 µM.
Sequence of Fibroblast growth factor receptor 1 (Homo sapiens) (P11362 22-822 limits assumed): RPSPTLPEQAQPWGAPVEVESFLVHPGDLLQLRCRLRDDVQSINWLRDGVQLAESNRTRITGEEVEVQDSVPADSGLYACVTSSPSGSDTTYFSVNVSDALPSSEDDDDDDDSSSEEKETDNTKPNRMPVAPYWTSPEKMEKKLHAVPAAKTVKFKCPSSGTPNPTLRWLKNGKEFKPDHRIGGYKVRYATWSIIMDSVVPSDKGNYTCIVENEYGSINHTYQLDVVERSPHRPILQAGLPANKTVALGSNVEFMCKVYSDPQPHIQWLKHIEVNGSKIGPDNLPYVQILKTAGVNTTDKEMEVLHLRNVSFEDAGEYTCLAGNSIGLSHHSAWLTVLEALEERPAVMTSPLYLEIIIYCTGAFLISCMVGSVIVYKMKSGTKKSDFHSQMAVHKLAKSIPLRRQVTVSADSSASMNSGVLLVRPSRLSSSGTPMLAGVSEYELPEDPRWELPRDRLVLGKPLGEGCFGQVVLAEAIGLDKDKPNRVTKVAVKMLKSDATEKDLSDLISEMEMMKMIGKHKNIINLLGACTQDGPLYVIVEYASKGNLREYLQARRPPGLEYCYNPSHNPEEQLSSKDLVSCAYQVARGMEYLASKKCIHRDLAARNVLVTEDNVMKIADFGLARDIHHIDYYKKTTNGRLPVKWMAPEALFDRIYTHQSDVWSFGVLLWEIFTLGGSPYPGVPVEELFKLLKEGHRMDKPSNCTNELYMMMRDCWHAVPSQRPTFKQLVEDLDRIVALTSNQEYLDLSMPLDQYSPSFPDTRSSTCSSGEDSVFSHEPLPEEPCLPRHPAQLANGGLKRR
The target is the same in assay [15]. To be noted: at 1 µM.
The target of assay [16] is Fibroblast growth factor receptor 2 (Homo sapiens) (UniProt P21802). To be noted: at 0.1 µM.
Assay [17] has the same target. The conditions noted are these: at 1 µM.
Assay [18] concerns the target Fibroblast growth factor receptor 3 (Homo sapiens) (UniProt P22607). The conditions noted are these: at 0.1 µM.
For assay [19] the target is unchanged. To be noted: at 1 µM.
In assay [20] the target is Fibroblast growth factor receptor 4 (Homo sapiens) (UniProt P22455). To be noted: at 0.1 µM.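 Note: values are mean percent inhibition of FGFR4.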

Where “and” joins values, the source holds several entries; their conditions need not be identical. Identical values can stand only once.

Sequence of Tyrosine-protein kinase Fes/Fps (Homo sapiens) (P07332 whole entry): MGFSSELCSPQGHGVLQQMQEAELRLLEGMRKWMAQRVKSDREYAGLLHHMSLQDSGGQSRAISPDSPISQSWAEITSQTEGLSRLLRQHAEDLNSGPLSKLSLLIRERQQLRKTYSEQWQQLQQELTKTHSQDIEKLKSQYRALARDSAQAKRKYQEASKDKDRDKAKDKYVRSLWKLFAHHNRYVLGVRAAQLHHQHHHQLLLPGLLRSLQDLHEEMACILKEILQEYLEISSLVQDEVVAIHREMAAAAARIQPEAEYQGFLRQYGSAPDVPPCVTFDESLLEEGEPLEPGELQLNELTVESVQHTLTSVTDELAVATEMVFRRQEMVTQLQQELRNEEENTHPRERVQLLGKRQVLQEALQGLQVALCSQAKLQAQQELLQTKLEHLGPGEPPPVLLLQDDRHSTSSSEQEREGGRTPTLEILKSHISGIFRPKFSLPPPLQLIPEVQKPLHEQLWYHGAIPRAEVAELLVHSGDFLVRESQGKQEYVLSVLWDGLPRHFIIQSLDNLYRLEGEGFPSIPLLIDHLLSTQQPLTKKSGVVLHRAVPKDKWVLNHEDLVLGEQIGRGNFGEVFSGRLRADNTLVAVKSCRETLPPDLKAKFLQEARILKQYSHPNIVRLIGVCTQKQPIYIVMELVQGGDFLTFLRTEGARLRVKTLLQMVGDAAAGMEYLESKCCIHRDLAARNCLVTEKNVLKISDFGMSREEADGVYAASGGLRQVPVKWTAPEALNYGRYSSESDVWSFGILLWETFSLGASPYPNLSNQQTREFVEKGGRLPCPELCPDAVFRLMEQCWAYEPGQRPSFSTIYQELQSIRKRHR
Sequence of Receptor tyrosine-protein kinase erbB-4 (Homo sapiens) (Q15303 whole entry): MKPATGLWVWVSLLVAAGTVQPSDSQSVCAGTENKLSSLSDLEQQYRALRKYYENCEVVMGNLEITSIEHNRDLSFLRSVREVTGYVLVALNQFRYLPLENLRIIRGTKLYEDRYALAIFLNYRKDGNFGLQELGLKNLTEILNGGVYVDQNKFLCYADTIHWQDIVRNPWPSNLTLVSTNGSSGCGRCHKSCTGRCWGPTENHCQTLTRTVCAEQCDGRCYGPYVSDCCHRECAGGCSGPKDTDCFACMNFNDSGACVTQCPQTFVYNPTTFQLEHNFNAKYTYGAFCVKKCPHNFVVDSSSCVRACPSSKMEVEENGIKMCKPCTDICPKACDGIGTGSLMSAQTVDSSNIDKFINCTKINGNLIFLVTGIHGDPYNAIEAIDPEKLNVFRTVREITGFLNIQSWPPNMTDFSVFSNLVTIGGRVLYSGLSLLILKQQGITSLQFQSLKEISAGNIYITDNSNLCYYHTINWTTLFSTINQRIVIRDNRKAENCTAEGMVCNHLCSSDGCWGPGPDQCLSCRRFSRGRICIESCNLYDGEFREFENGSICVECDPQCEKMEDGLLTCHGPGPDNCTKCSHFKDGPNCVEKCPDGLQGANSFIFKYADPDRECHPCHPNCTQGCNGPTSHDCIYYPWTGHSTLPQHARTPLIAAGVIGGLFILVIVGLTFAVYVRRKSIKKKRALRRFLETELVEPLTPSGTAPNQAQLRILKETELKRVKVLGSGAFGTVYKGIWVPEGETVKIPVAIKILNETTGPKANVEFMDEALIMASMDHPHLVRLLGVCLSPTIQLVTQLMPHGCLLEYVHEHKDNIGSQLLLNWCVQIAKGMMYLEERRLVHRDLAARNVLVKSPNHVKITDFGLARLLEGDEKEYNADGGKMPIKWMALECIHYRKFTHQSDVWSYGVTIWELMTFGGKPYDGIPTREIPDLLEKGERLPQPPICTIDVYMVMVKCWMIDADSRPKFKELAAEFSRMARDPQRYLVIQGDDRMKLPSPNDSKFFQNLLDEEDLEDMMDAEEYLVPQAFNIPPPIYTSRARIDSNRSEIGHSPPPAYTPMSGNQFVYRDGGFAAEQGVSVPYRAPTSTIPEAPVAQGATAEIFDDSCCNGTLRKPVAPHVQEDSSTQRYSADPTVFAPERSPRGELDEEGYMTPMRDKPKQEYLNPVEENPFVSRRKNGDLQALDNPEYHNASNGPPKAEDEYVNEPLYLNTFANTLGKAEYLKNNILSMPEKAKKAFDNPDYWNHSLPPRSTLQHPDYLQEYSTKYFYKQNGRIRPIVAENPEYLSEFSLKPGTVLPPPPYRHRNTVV
Sequence of Tyrosine-protein kinase Fer (Homo sapiens) (P16591 whole entry, looked up): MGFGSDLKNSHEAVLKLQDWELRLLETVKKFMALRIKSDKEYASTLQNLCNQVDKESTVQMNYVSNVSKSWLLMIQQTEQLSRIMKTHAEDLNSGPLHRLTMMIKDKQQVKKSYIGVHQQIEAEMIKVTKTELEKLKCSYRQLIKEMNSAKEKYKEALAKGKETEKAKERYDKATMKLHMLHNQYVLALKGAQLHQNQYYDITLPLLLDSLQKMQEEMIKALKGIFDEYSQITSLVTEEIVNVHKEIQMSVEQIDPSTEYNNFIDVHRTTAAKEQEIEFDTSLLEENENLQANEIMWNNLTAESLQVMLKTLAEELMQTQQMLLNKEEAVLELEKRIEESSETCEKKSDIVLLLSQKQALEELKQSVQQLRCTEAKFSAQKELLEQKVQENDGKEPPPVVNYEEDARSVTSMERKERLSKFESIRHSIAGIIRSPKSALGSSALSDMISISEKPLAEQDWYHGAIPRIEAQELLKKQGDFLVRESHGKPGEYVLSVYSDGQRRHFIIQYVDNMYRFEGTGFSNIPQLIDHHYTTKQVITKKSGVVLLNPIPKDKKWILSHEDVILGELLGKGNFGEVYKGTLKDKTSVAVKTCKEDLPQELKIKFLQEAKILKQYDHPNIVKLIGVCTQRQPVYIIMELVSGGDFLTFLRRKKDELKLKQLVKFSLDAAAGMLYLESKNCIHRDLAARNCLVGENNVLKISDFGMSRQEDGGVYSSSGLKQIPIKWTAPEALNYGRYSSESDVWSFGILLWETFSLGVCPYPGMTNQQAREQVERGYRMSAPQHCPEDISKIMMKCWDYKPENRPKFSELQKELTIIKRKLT
Sequence of Fibroblast growth factor receptor 3 (Homo sapiens) (P22607 23-806 limits assumed): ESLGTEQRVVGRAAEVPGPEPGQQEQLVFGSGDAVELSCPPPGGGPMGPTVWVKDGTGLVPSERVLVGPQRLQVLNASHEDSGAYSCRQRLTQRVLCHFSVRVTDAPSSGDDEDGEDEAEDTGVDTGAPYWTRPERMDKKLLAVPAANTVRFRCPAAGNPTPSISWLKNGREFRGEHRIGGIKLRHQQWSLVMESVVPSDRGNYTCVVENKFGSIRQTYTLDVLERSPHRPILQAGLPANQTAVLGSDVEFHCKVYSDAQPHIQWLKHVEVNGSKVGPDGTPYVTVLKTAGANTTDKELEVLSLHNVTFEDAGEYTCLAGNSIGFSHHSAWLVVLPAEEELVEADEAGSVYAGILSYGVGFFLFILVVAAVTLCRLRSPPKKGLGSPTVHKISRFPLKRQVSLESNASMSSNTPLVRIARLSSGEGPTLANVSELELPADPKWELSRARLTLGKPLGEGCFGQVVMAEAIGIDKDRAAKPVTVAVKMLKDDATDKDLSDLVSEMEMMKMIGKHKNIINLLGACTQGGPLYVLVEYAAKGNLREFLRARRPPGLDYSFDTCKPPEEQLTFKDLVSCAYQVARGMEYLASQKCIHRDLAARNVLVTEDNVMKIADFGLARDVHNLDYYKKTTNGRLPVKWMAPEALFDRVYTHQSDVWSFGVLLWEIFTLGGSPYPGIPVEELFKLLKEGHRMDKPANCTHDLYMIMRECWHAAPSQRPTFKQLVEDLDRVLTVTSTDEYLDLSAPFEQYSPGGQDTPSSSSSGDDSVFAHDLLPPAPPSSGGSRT

As to `Fc1cccc(COc2ccc(Nc3ncncc3C#Cc3ccccc3)cc2Cl)c1`, the inhibition in assay [1] turned out to be 11.3%; in assay [2] it was 4.96%; in assay [3], 3.65%; in assay [4], 1.3%; in assay [5] it was 2.18%; in assay [6] it was 3.69%. Moreover, the inhibition in assay [7] came out at 4.08%; in assay [8], 9.32%; in [9], 19%; in assay [10] it was 2.19%; in assay [11], 6.06%; in assay [12] it was 2.55%. Besides, the inhibition in assay [13] was 3.61%; in [14], 2.88%; in assay [15] it was 2.38%; in assay [16], 4.03%; in assay [17], 5.85%; in assay [18], 4.99%. For the same molecule, the inhibition in [19] was determined as 3.8%; in assay [20] it was 0.25%.

Regarding `CCn1c(-c2nonc2N)nc2cncc(C(=O)NCCNC)c21`, the inhibition in assay [1] is 7.7%; in assay [2], 3.02%; in assay [3] it was 3.19%; in assay [4], -0.07%; in assay [5], 0.78%; in assay [6], 5.03%. Further, the inhibition in assay [7] was found to be 3.74%; in assay [8], 10.7%; in assay [9] it was 12.2%; in assay [10], 4.13%; in assay [11], 3.14%; in [12] it was 4.48%. Moreover, the inhibition came to 4.8% in assay [13]; 2.05% in assay [14]; 4.72% in assay [15]; 3.81% in assay [16]; 5.33% in [17]; 2% in assay [18]. The values for the inhibition in assay [19] and in [20] were 5.02% and 0.72%, respectively.

Consider `CNC(=O)c1ncccc1Nc1nc(Nc2cc3c(cc2OC)CCCN3C(=O)CN(C)C)nc2[nH]ccc12`, for which the inhibition in assay [1] was 9.33%; in assay [2] it was 4.77%; in [3] it was -0.74%; in assay [4], 1.64%; in assay [5], 2.22%; in assay [6], 3.4%. The inhibition in [7] came to 3.24%; in assay [8], 10.7%; in [9], 20.2%; in assay [10] it was 71.3%; in assay [11] it was 80.1%; in assay [12] it was 44.3%. Further, the inhibition came to 80.6% in assay [13]; 9.89% in assay [14]; 3.03% in [15]; 6.69% in [16]; 6.99% in [17]; 7.55% in assay [18]. The results for the inhibition in assay [19] and in [20] were 4.61% and 2.18%, respectively.

As for `Nc1ncnc2occ(-c3ccc(NC(=O)Nc4cc(C(F)(F)F)ccc4F)cc3)c12`, the inhibition in assay [1] is 80.2% and 81.5%; in assay [2], 26.4% and 1.64%; in assay [3], 63.5% and 51.1%; in assay [4], 30.6% and 20.3%; in [5], 84.8% and 72.7%; in [6], 0.55% and 1.68%. Further, the inhibition in assay [7] is -4.37% and 6.37%; in assay [8], 5.76% and -0.4%; in assay [9], 4.08% and 3.51%; in assay [10] it was 6.66% and 0.72%; in assay [11], 29.4% and 17.7%; in assay [12], 1.99% and -1.17%. The inhibition in assay [13] was 3.25% and -0.8%; in assay [14] it was 3.81% and 0.38%; in assay [15], 29.8% and 19.3%; in [16], 14.1% and 7.78%; in [17] it was 52.2% and 43.8%; in assay [18], 6.93% and 1.4%. For the same molecule, the inhibition in [19] is 34.3% and 17.9%; in assay [20], 2.49% and 0.65%.

The inhibition is the drop in the measured response relative to a control, in per cent.
